In PubChem BioAssay (NCI) one finds growth data, which are given here for 39 molecules.

This is part of a sample that, as a whole, favours compounds with a hit. Of some 83,000 tested, about 20% had one in any assay.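 Plates (96-well) were seeded with cells, treated with compound at one concentration, and incubated for 48 hours before percent growth was determined.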 Values without a mark were called inactive. Calls of active or inactive are those of the source. The calls were made as follows: active = growth percent below 10; inactive = the rest.

The subject of one assay is NCI-H23 lung. Briefly: NCI-60 one-dose screen, 48 h (100 = growth as untreated, 0 = no growth, -100 = all killed). As to conditions: 10 µM unless noted.
For `CCCSC1=NC2C(N(CC)C(=O)N2CC)N1/N=C/C=C/c1ccccc1[N+](=O)[O-]` (stereo not drawn), the growth is 46.5%.
For `COC(=O)C1=Nc2ccc(F)cc2/C1=C/c1sc(=S)[nH]c1O`, the growth was 28.6%.
Still for that read-out and setting: in the case of `O=C1c2cc(Br)ccc2Oc2cc([N+](=O)[O-])ccc2N1c1ccc(I)cc1F` it was 93%; in that of `COc1cccc(-c2nn(C)c3sc(C(=O)NCCN4CCN(c5ccccc5F)CC4)cc23)c1`, 91.2%.
Still for that read-out and setting: in the case of `O=S(=O)(c1ccccc1)n1cc2c(c1-c1ccccc1)CCc1sc(Nc3ccccc3)nc1-2` it was 92.8%.
Regarding `CN1CCN(Cc2ccc(NC(=O)c3cncc(C#Cc4nc(N)nc5[nH]ncc45)c3)cc2C(F)(F)F)CC1`, the growth is 102%.
With `Clc1ccc(-c2nnc(COc3ccc(C4=NNC(c5ccco5)C4)cc3)o2)cc1` (stereo not drawn), the growth was 61.5%.
In the case of `CC(=O)c1ccc(Cc2ccc(C(C)=O)s2)s1`, the growth was 103%.
For the molecule `CCOC(=O)c1cnc2ccc(Cl)cc2c1NCCCN(C)C`, the growth was 22%.
Still for that read-out and setting: the value for `CCN1C(=O)N(CC)C2C1NN=c1s/c(=C3\C(=O)N(CC(C)(C)C)c4ccccc43)c(=O)n12` (stereo not drawn) was 45%; that for `CC(=O)c1ccc2oc(=O)n(Cc3ccc(C#N)cc3)c(=O)c2c1` was 103%.
For `O=C1/C(=C/c2cccc(O)c2)COc2ccc(O)cc21`, the growth was 86.5%.
Same read-out and setting: in the case of `O=C(Nc1nc2c(s1)CCc1c-2c(Br)n(Cc2ccccc2)c1Br)c1ccccc1` it was 79.9%; in that of `Nc1n[nH]c2ccc([C@@H]3Nc4ccc5[nH]ncc5c4[C@H]4[C@H]5CCC(C5)[C@H]43)cc12`, 31.4%.
For `CN(C)c1ccc(/C=C/c2ccnc3c(O)cccc23)cc1`, the growth was 34.8%.
`CCOC(=O)c1cc2c(n1Cc1cccc(OC)c1)-c1oncc1CCC2`: the growth was 36.4%.
For the molecule `Cn1nc(C(C)(C)C)cc1NC(=O)Cc1ccc(/C=C2\C(=O)Nc3ccccc32)cc1`, the growth was 41.1%.
As for `Cc1c(C(=O)OCCO)cc(-c2ccc(Cl)cc2)n1-c1ccc(Cl)cc1Cl`, the growth was 77.6%.
Still for that read-out and setting: the value for `CCC1=C[C@]2(C3CC(=O)N(c4ccccc4)C3=O)CC(C(C)(C)C)C[C@@H]2[C@@H]2C(=O)N(c3ccccc3)C(=O)[C@H]12` (stereo partly drawn) was 95.2%.
With `Nc1ccc(-c2nn3c(CCC(=O)c4nc5ncccc5[nH]4)nnc3s2)c(O)c1`, the growth was 83.1%.
The same measure, in the same setting: the value for `CCCCCCc1cc2cc(-c3nc4ccccc4[nH]3)c(=Nc3ccccc3C)oc2cc1O` was 50.4%; that for `COc1ccc(OC)c(N(CCN2C(=O)c3ccccc3C2=O)C(=O)CCl)c1` was 32.1%; that for `COc1ccc(C)c2sc(N(Cc3cccnc3)C(=O)c3ccc(C#N)cc3)nc12` was 7.42% (active).
Same read-out and setting: the value for `O=C(/C=C/c1ccccn1)c1ccc(OCc2nnc(-c3ccc(Cl)cc3)o2)cc1` was 70%; that for `COc1ccc(C2C3=C(COC3=O)N(CCO)c3cc4c(cc32)CCC4)cc1` (stereo not drawn) was 87.2%.
As for `CN(C)/C=C1\SC(=Nc2ccc(Cl)cc2)NC1=O`, the growth was 103%.
Same read-out and setting: the value for `c1ccc(CNc2nc(Nc3ccccc3)nc3ccccc23)cc1` was 64.6%.
Regarding `COc1ccc2c(c1)C=C1CSCC3=Cc4cc(OC)ccc4OC13O2`, the growth is 18.7%.
As for `COc1ccc(C(O)(CCC(C)C)C(CN2CCOCC2)c2ccc(Cl)cc2)cc1` (stereo not drawn), the growth is 74.6%.
As to `COC(=O)[C@H]1CCCN1C(=O)[C@H]1CCCN1C(=O)[C@H](Cc1c[nH]c2ccccc12)NC(=S)Nc1cc(C(F)(F)F)cc(C(F)(F)F)c1`, the growth is 65.2%.
For the molecule `CCn1c(Cc2ccccc2Nc2c(Cl)cccc2Cl)nnc1SCC(=O)NN1C(=O)/C(=C/c2cccc(OC)c2OC)SC1=S`, the growth is 98.4%.
On the same count and under the same terms, the value for `CCCC(c1nnnn1C1CCCCC1)N1CCN(C(=O)c2ccco2)CC1` (stereo not drawn) was 71%; that for `C1=CC2(C=C1)OC21CCC2(C=CC3(C2)OC3C2CCCCC2)CC1` (stereo not drawn) was 116%.
As for `O=C(NC1CCN(Cc2ccccc2)CC1)c1cc(C(=O)NC2CCN(Cc3ccccc3)CC2)cc(C(=O)NC2CCN(Cc3ccccc3)CC2)c1`, the growth is 77.2%.
Consider `COc1cc(-c2c3c(c(Br)n2Cc2ccccc2)-c2nc(N)sc2CC3)cc(OC)c1OC`, for which the growth was 98.2%.
Regarding `NC(CCc1nc2ccccc2c(=O)[nH]1)C(=O)O` (stereo not drawn), the growth is 105%.
Still for that read-out and setting: in the case of `Nc1no[n+]([O-])c1-c1nnc2c(n1)-c1ccccc1C2=O` it was -40.8% (active).
On the same count and under the same terms, the value for `CCOc1ccc(-c2nonc2NC(=O)c2cccc(C)c2)cc1OCC` was 78.9%; that for `Cc1ccc(OCCCCCCNCCO)c(C)c1` was 19.8%.

In another assay the test system is NCI-H322M lung. The description is as above. The settings on record: 10 µM unless noted.
In the case of `CCCSC1=NC2C(N(CC)C(=O)N2CC)N1/N=C/C=C/c1ccccc1[N+](=O)[O-]` (stereo not drawn), the growth is 57.5%.
Same read-out and setting: in the case of `COC(=O)C1=Nc2ccc(F)cc2/C1=C/c1sc(=S)[nH]c1O` it was 29%.
With `O=C1c2cc(Br)ccc2Oc2cc([N+](=O)[O-])ccc2N1c1ccc(I)cc1F`, the growth is 103%.
Same read-out and setting: the value for `COc1cccc(-c2nn(C)c3sc(C(=O)NCCN4CCN(c5ccccc5F)CC4)cc23)c1` was 87.3%.
For the molecule `O=S(=O)(c1ccccc1)n1cc2c(c1-c1ccccc1)CCc1sc(Nc3ccccc3)nc1-2`, the growth was 75.6%.
For the molecule `CN1CCN(Cc2ccc(NC(=O)c3cncc(C#Cc4nc(N)nc5[nH]ncc45)c3)cc2C(F)(F)F)CC1`, the growth was 114%.
Turning to `Clc1ccc(-c2nnc(COc3ccc(C4=NNC(c5ccco5)C4)cc3)o2)cc1` (stereo not drawn), the growth is 36.6%.
Still for that read-out and setting: in the case of `CC(=O)c1ccc(Cc2ccc(C(C)=O)s2)s1` it was 92.1%.
The same measure, in the same setting: in the case of `CCOC(=O)c1cnc2ccc(Cl)cc2c1NCCCN(C)C` it was 10.4%.
Still for that read-out and setting: in the case of `CCN1C(=O)N(CC)C2C1NN=c1s/c(=C3\C(=O)N(CC(C)(C)C)c4ccccc43)c(=O)n12` (stereo not drawn) it was 60.5%; in that of `CC(=O)c1ccc2oc(=O)n(Cc3ccc(C#N)cc3)c(=O)c2c1`, 100%.
Consider `O=C1/C(=C/c2cccc(O)c2)COc2ccc(O)cc21`, for which the growth is 98.2%.
For `O=C(Nc1nc2c(s1)CCc1c-2c(Br)n(Cc2ccccc2)c1Br)c1ccccc1`, the growth was 58.9%.
As for `Nc1n[nH]c2ccc([C@@H]3Nc4ccc5[nH]ncc5c4[C@H]4[C@H]5CCC(C5)[C@H]43)cc12`, the growth is 42.7%.
As for `CN(C)c1ccc(/C=C/c2ccnc3c(O)cccc23)cc1`, the growth was 28.7%.
In the case of `CCOC(=O)c1cc2c(n1Cc1cccc(OC)c1)-c1oncc1CCC2`, the growth was 74.8%.
Consider `Cn1nc(C(C)(C)C)cc1NC(=O)Cc1ccc(/C=C2\C(=O)Nc3ccccc32)cc1`, for which the growth was 84.8%.
For `Cc1c(C(=O)OCCO)cc(-c2ccc(Cl)cc2)n1-c1ccc(Cl)cc1Cl`, the growth is 84.3%.
On to `CCC1=C[C@]2(C3CC(=O)N(c4ccccc4)C3=O)CC(C(C)(C)C)C[C@@H]2[C@@H]2C(=O)N(c3ccccc3)C(=O)[C@H]12` (stereo partly drawn), for which the growth is 69.3%.
For the molecule `Nc1ccc(-c2nn3c(CCC(=O)c4nc5ncccc5[nH]4)nnc3s2)c(O)c1`, the growth was 87.5%.
Same read-out and setting: the value for `CCCCCCc1cc2cc(-c3nc4ccccc4[nH]3)c(=Nc3ccccc3C)oc2cc1O` was 62.8%; that for `COc1ccc(OC)c(N(CCN2C(=O)c3ccccc3C2=O)C(=O)CCl)c1` was 97.7%.
The same measure, in the same setting: the value for `COc1ccc(C)c2sc(N(Cc3cccnc3)C(=O)c3ccc(C#N)cc3)nc12` was 6.37% (active).
Consider `O=C(/C=C/c1ccccn1)c1ccc(OCc2nnc(-c3ccc(Cl)cc3)o2)cc1`, for which the growth was 52.7%.
Still for that read-out and setting: in the case of `COc1ccc(C2C3=C(COC3=O)N(CCO)c3cc4c(cc32)CCC4)cc1` (stereo not drawn) it was 96.2%; in that of `CN(C)/C=C1\SC(=Nc2ccc(Cl)cc2)NC1=O`, 108%.
Consider `c1ccc(CNc2nc(Nc3ccccc3)nc3ccccc23)cc1`, for which the growth was 46.5%.
As to `COc1ccc2c(c1)C=C1CSCC3=Cc4cc(OC)ccc4OC13O2`, the growth was 49.2%.
On the same count and under the same terms, in the case of `COc1ccc(C(O)(CCC(C)C)C(CN2CCOCC2)c2ccc(Cl)cc2)cc1` (stereo not drawn) it was 88.3%.
On the same count and under the same terms, the value for `COC(=O)[C@H]1CCCN1C(=O)[C@H]1CCCN1C(=O)[C@H](Cc1c[nH]c2ccccc12)NC(=S)Nc1cc(C(F)(F)F)cc(C(F)(F)F)c1` was 78.4%; that for `CCn1c(Cc2ccccc2Nc2c(Cl)cccc2Cl)nnc1SCC(=O)NN1C(=O)/C(=C/c2cccc(OC)c2OC)SC1=S` was 99%; that for `CCCC(c1nnnn1C1CCCCC1)N1CCN(C(=O)c2ccco2)CC1` (stereo not drawn) was 97.5%.
Still for that read-out and setting: in the case of `C1=CC2(C=C1)OC21CCC2(C=CC3(C2)OC3C2CCCCC2)CC1` (stereo not drawn) it was 105%.
In the case of `O=C(NC1CCN(Cc2ccccc2)CC1)c1cc(C(=O)NC2CCN(Cc3ccccc3)CC2)cc(C(=O)NC2CCN(Cc3ccccc3)CC2)c1`, the growth was 90.3%.
As for `COc1cc(-c2c3c(c(Br)n2Cc2ccccc2)-c2nc(N)sc2CC3)cc(OC)c1OC`, the growth is 77.7%.
Same read-out and setting: the value for `NC(CCc1nc2ccccc2c(=O)[nH]1)C(=O)O` (stereo not drawn) was 97.8%.
On the same count and under the same terms, the value for `Nc1no[n+]([O-])c1-c1nnc2c(n1)-c1ccccc1C2=O` was 74.1%.
Still for that read-out and setting: in the case of `CCOc1ccc(-c2nonc2NC(=O)c2cccc(C)c2)cc1OCC` it was 93.1%; in that of `Cc1ccc(OCCCCCCNCCO)c(C)c1`, 11.1%.
